HT1080NT lethal = kills 2HG-producing HT-1080-NT fibrosarcoma cells; Potency, µM (highest dose often 46.1 µM), actives largely listed as cytotoxic; HT-1080-NT fibrosarcoma viability, CellTiter-Glo ATP luminescence, 48 h; actives 1.6% (n = 360,000); AID 686970;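 note: NT is the 2HG producing partner of a matched IDH1 knockdown line; nearly all actives have a fitted effect of over 55% in size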
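750 cells/well, RPMI + 5% FBS; 2 h settle, compound pin-transfer, 48 h at 37 degrees C. CellTiter-Glo 10 min RT, luminescence. Normalized to DMSO and media-only wells.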
HT1080 IDH1KD tx = toxicity to HT-1080 IDH1 knockdown cells (counter line). HT-1080 IDH1 knockdown viability, ATP luminescence, 48 h. Potency, µM (series often up to 46.1 µM), most hits filed as cytotoxic. actives 2% (n = 360,000). AID 686971
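% activity derives from luminescence (CellTiter-Glo), normalised to DMSO and no-cell wells. HT-1080-IDH1KD cells, 750/well, had 48 h compound exposure at 37 °C.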
DT40 TDP1 no CPT = qHTS for Inhibitors of human tyrosyl-DNA phosphodiesterase 1 (TDP1): qHTS in cells in absence of CPT | actives 15% (n = 420,000) | Potency, µM (top dose mostly 46.2 µM), most hits filed as inhibitors | DT40 Tdp1-/- hTDP1 cells, no CPT, ATP luminescence, 48 h; note: nearly all actives have a fitted effect of over 55% in size
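Compound effects on proliferation are scored in DT40 Tdp1-/-;hTDP1 cells in the absence of CPT. ATP levels (CellTiter-Glo luminescence) are recorded after a ≥48 hr, 37 °C incubation.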
HepG2 tox-1 = counter-screen for TGF-b inhibitors: cytotoxicity in HepG2 cells | actives 0.76% (n = 410,000) | Potency, µM (top dose mostly 46.1 µM), hits mostly cytotoxic | AID 588856 | HepG2 CAGA-GFP viability, ATP luminescence, 18 h
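HepG2 CAGA-GFP cells (1000/well, DMEM with 1% FBS) received compound, then TGF-beta at 500 pg/mL final, and were incubated 18 hours at 37 degrees C. Viability was read by CellTiter-Glo luminescence. Media-only wells were set as complete cell-killing and DMSO as no toxicity.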
DT40 TDP1 CPT = DT40-hTDP1 cell growth loss with CPT | chicken DT40 Tdp1-/-;hTDP1 cells + 20 nM CPT, ATP luminescence, 48 h | Potency, µM (doses to about 46.2 µM), hits mostly inhibitors | actives 12% (n = 420,000); note: nearly all actives have a fitted effect of over 55% in size
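Chicken DT40 Tdp1-/- cells stably complemented with human TDP1 were seeded at 400 cells/well in medium containing 20 nM camptothecin, exposed to pin-transferred compounds, and grown at 37 °C for at least 48 hr. Viability was read as ATP luminescence.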
TGFb SMAD3 inh = TGF-b pathway inhibition | HepG2 CAGA-GFP TGF-b/SMAD3 reporter, GFP fluorescence, 18 h; TGF-beta stimulated, 500 pg/mL final | Potency, µM (highest dose often 46.1 µM), actives largely listed as inhibitors | actives 1.2% (n = 410,000); note: nearly all actives have a fitted effect of over 65% in size
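Cell-based qHTS in HEPG2 carrying a CAGA-GFP Smad reporter; compounds added before 500 pg/mL final TGF-beta, 18 h incubation at 37 degrees C, GFP fluorescence quantified per cell by imaging cytometry.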
TGFb CAGA inh = confirmation of TGF-b signaling inhibitors in HepG2 reporter cells. shares compounds with TGFb SMAD3 inh. HepG2 CAGA-GFP TGF-b reporter, GFP fluorescence, 18 h; cells stimulated with TGF-beta, 500 pg/mL. Potency, µM (doses to about 46.1 µM), actives largely listed as inhibitors. actives 63% (n = 1,600). AID 720534; note: nearly all actives have a fitted effect of over 65% in size
HepG2 tox-2 = HepG2 cytotoxicity, TGF-b inhibitor counterscreen; actives 27% (n = 1,600); HepG2 CAGA-GFP viability, ATP luminescence, 18 h; cells stimulated with TGF-beta, 500 pg/mL; shares compounds with TGFb SMAD3 inh; Potency, µM (series often up to 46.1 µM), hits mostly inhibitors; AID 720535; note: nearly all actives have a fitted effect of over 70% in size
TGFb CCL64 inh = blocks TGF-b signaling in CCL64 reporter cells. AID 720536. shares compounds with TGFb SMAD3 inh. actives 41% (n = 1,600). Potency, µM (top dose mostly 46.1 µM), actives largely listed as inhibitors. CCL64 CAGA-GFP reporter, TGF-b stimulated, GFP fluorescence, 18 h; note: nearly all actives have a fitted effect of over 65% in size
COP TGFb inh = blocks TGF-b signaling in HepG2 COP reporter. actives 3% (n = 1,600). shares compounds with TGFb SMAD3 inh. AID 720537. HepG2 COP-GFP TGF-b reporter, GFP fluorescence, 18 h; cells stimulated by added recombinant TGF-beta. Potency, µM (doses to about 46.1 µM), hits mostly inhibitors; note: nearly all actives have a fitted effect of over 70% in size
Each line names hits and unclear results; the compound was inactive in the other large screens (follow-up assays come after a bar, where shown). Sampled rows, rich in hits. Any-hit rate of the full collection: about 17%. Calls come from the whole dose curve; as a rule, active = well fitted curve in the direction sought with a large enough effect; inconclusive = small, poorly fitted or top-dose-only effect, or another doubt; inactive = no such curve, though single readings can be large; an effect the other way counts as inactive or inconclusive.

O=S(=O)(N/N=C\C=C\c1ccccc1)c1ccc(Br)cc1	none
N#C/C(=N\Nc1ccc(Cl)c(Cl)c1)C(=O)C1CC1	HT1080NT lethal inconclusive, HT1080 IDH1KD tx 2.91µM, DT40 TDP1 no CPT 6.51µM, DT40 TDP1 CPT 20.6µM, TGFb SMAD3 inh 7.08µM | TGFb CAGA inh 2.31µM | HepG2 tox-2 6.51µM | TGFb CCL64 inh 6.51µM | COP TGFb inh inactive
CC1CC(=O)N(CC(=O)N2CCCC2)c2ccccc2S1 (stereo unspecified)	none
CCOC(=O)N1CCN(C(=O)COc2cccc3c2CCN(Cc2cccc(C)c2)C3=O)CC1	DT40 TDP1 no CPT 15µM, DT40 TDP1 CPT 23µM, TGFb SMAD3 inh inconclusive | TGFb CAGA inh inconclusive | HepG2 tox-2 inactive | TGFb CCL64 inh inconclusive | COP TGFb inh inactive
O=C(Nc1ccc2nc3n(c(=O)c2c1)CCCCC3)c1c(F)ccc([N+](=O)[O-])c1F	HT1080NT lethal 9.2µM, HT1080 IDH1KD tx 15µM, DT40 TDP1 no CPT 2.3µM, HepG2 tox-1 11µM, DT40 TDP1 CPT 2.6µM, TGFb SMAD3 inh 5µM | TGFb CAGA inh 2.6µM | HepG2 tox-2 2.6µM | TGFb CCL64 inh 4.1µM | COP TGFb inh 8.2µM
CSc1ncccc1C(=O)OCC(=O)c1ccc[nH]1	none
O=C(OCc1ccccc1)N(CCCCN(CCCNCc1ccccc1)C(=O)OCc1ccccc1)CCCNCc1ccccc1	HT1080NT lethal inconclusive, HT1080 IDH1KD tx inconclusive, DT40 TDP1 no CPT 5.17µM, HepG2 tox-1 5.62µM, DT40 TDP1 CPT 5.17µM, TGFb SMAD3 inh 5.01µM | TGFb CAGA inh 13µM | HepG2 tox-2 8.2µM | TGFb CCL64 inh inconclusive | COP TGFb inh inconclusive
CCOC1=CC2=C(C(=O)C(Cl)=CC2=O)[C@@H]2CN(S(=O)(=O)c3ccc(C)cc3)[C@@H](c3ccccc3)[C@H]12	HT1080NT lethal inconclusive, HT1080 IDH1KD tx inconclusive, DT40 TDP1 no CPT 1.8µM, DT40 TDP1 CPT 1.2µM, TGFb SMAD3 inh 11µM | TGFb CAGA inh 4.1µM | HepG2 tox-2 inconclusive | TGFb CCL64 inh 5.2µM | COP TGFb inh inactive
CC(=O)c1ccc(NC(=O)Cn2c(-n3nc(C)cc3C)nc(C)c(C)c2=O)cc1	DT40 TDP1 no CPT inconclusive, DT40 TDP1 CPT inconclusive (no result: HT1080NT lethal, HT1080 IDH1KD tx)
COc1ccc2c(c1)/C(=C\c1cccc(/C=C3/C(=O)Nc4ccc(OC)cc43)n1)C(=O)N2	HT1080NT lethal 2.91µM, HT1080 IDH1KD tx 3.26µM, DT40 TDP1 no CPT 1.84µM, DT40 TDP1 CPT 1.64µM, TGFb SMAD3 inh 1.26µM | TGFb CAGA inh 2.91µM | HepG2 tox-2 2.59µM | TGFb CCL64 inh 1.46µM | COP TGFb inh inactive
Cc1nc(C)n(C(C)CNS(=O)(=O)c2ccc(Cl)cc2)n1 (stereo unspecified)	none

Screening results from PubChem.
